The values below come from PubChem BioAssay (Tox21).

Each structure is given as a SMILES string. Inconclusive results are not listed. Calls of active or inactive are those of the source. Unless noted, calls come from the whole dose curve; as a rule, active = well fitted curve in the direction sought with a large enough effect in the repeat runs; inconclusive = weak or mixed curves; inactive = no such curve, though single readings can be large; an effect the other way counts as inactive or inconclusive.

Experiment [1] can be described thus: qHTS assay to identify small molecule antagonists of the estrogen related receptor (ERR) signaling pathway from Tox21 library - cell viability counter screen (AID 1224834). Note: nearly all actives have a fitted effect of over 30% in size. Note: potency is the fitted concentration of half-maximal effect. The method, boiled down: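 ERR reporter cells were plated 6 h before compound addition, then exposed to test compounds in DMSO for 17.5 h at 37 C. Viability was read as CellTiter-Fluor fluorescence after a 30-minute incubation at 37 C.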

For experiment [2], the target named is Luciferin 4-monooxygenase (Photinus pyralis) (UniProt P08659). Kind of experiment: qHTS assay to identify small molecule inhibitors of firefly luciferase (AID 1224835). Note: nearly all actives have a fitted effect of over 25% in size. A digest of the protocol: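 Quantitative HTS format; KM concentrations of both substrates. Purified P. pyralis FLuc activity quantified from luminescence images.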
Chain of Luciferin 4-monooxygenase (Photinus pyralis) (P08659 whole entry, looked up): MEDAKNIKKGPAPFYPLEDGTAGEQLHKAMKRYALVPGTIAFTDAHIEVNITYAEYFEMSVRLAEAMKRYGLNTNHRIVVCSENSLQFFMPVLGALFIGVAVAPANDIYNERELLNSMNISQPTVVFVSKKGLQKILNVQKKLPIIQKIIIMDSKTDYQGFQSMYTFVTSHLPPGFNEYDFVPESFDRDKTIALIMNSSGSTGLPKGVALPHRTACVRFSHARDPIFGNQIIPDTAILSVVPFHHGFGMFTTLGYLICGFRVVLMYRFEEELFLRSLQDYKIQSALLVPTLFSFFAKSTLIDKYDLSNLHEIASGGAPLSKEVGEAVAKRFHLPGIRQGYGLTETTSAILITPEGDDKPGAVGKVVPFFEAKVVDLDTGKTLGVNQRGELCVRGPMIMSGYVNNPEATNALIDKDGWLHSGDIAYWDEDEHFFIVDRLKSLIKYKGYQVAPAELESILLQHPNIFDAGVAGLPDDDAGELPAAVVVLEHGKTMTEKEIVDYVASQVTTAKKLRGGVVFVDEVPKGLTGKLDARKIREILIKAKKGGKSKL
Experiment [3] in a line: qHTS assay to identify small molecule agonists of the constitutive androstane receptor (CAR) signaling pathway - cell viability counter screen (AID 1224836). Note: nearly all actives have a fitted effect of over 45% in size. The method, boiled down: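 Counter screen multiplexed with the CAR reporter readout: HepG2 cells co-transfected with hCAR and the CYP2B6-2.2kb construct receive a 15-concentration compound series and 0.75 uM PK11195 (final), then CellTiter-Fluor fluorescence is read after 23 h.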
(In qHTS, concentration-response curves come from the screen itself.)

Experiment [4] addresses Nuclear receptor subfamily 1 group I member 3 (Homo sapiens) (UniProt Q14994). Briefly: qHTS assay to identify small molecule antagonists of the constitutive androstane receptor (CAR) signaling pathway (AID 1224838). Note: nearly all actives have a fitted effect of over 40% in size. A digest of the protocol:
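HepG2 cells stably co-transfected with hCAR and a CYP2B6-2.2kb luciferase reporter were seeded 4 h before compound addition at 15 concentrations. Cells were stimulated with 50 nM CITCO (final) for 24 h at 37 C; luciferase luminescence was then read.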

The target is the same in experiment [5]. Briefly: qHTS assay to identify small molecule agonists of the constitutive androstane receptor (CAR) signaling pathway (AID 1224839). Note: nearly all actives have a fitted effect of over 15% in size. The method, boiled down:
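A 15-concentration quantitative screen uses HepG2 cells co-transfected stably with human CAR and CYP2B6-2.2kb reporter. Treatment lasts 24 h with 0.75 uM PK11195 final present; ONE-Glo luminescence is the signal.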

The nature of experiment [6]: qHTS assay to identify small molecule antagonists of the estrogen related receptor signaling pathway with the pleiotropic PPARgamma coactivator (PGC) from Tox21 10K library - cell viability counter screen (AID 1224840; active = well fitted cell-killing curve with a large enough effect in the repeat runs, not every such curve was filed as active; note: nearly all actives have a fitted effect of over 40% in size). The method, boiled down:
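PGC/ERR cells were seeded at 2,000 cells/well and left 6 hours at 37 C/5% CO2 before pin-tool addition of compounds in DMSO. After 17.5 hours at 37 C, CellTiter-Fluor was added and fluorescence read 30 minutes later.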

The nature of experiment [7]: qHTS assay to identify small molecule antagonists of the estrogen related receptor signaling pathway with the pleiotropic PPARgamma coactivator (PGC) from Tox21 10K library (AID 1224841; call rule not given here; note: actives are mostly falling curves and most rising ones were filed inactive; nearly all actives have a fitted effect of over 50% in size). A digest of the protocol: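 PGC/ERR reporter cells were seeded at 2,000 cells/well and held 6 hours at 37 C/5% CO2 before pin-tool addition of compounds in DMSO. After 18 hours at 37 C, One-Glo was added and luminescence read after 30 minutes at room temperature.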

The nature of experiment [8]: qHTS assay to identify small molecule agonists of the estrogen related receptor signaling pathway with the pleiotropic PPARgamma coactivator (PGC) from Tox21 10K library (AID 1224842). Note: nearly all actives have a fitted effect of over 15% in size. A digest of the protocol: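 PGC/ERR reporter cells (NTP line) were seeded 2,000 per well, rested 6 h at 37 C/5% CO2, then pin-dosed with compounds in DMSO for 18 h at 37 C; luciferase read by One-Glo luminescence after 30 min at room temperature.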

Experiment [9] addresses Thyrotropin receptor (Homo sapiens) (UniProt P16473). Kind of experiment: qHTS assay to identify small molecule agonists of the thyroid stimulating hormone receptor (TSHR) signaling pathway (AID 1224843; calls by dose curve; note: nearly all actives have a fitted effect of over 45% in size; note: potency is the fitted concentration of half-maximal effect). The method, boiled down:
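Cell line HEK293 with TSHR; density 800/well. Exposure 30 min RT. Readout HTRF cAMP (cAMP-d2/anti-cAMP-cryptate), 1 h RT before reading.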

The nature of experiment [10]: qHTS assay to identify small molecule agonists of the hypoxia (HIF-1) signaling pathway - cell viability counter screen (AID 1224844; calls by dose curve; note: nearly all actives have a fitted effect of over 50% in size). A digest of the protocol: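 HRE-bla ME-180 cells in medium with 0.5% dialyzed FBS were preincubated 5 hrs at 37C, exposed to compounds for 17 hrs, then viability was read as CellTiter-Glo luminescence after 30 min at room temperature, in the reporter wells.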

Experiment [11] in a line: qHTS assay to identify small molecule agonists of H2AX (AID 1224845; active = well fitted activation curve with a large enough effect in the signal ratio in the repeat runs, not every such curve was filed as active; the % refers to the signal ratio). The method, boiled down:
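Wild-type CHO-K1 cells plated overnight, then exposed 3 hr at 37C to compounds at 15 concentrations (0.76% DMSO). Lysed, then HTRF anti-pH2AX(S139)-cryptate/anti-H2AX-d2 detection after 24 hr at room temperature; emissions 665 and 620 nm.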

Experiment [12] can be described thus: qHTS assay to identify small molecule agonists of the hypoxia (HIF-1) signaling pathway (AID 1224846; active = well fitted activation curve with a large enough effect in the signal ratio in the repeat runs, not every such curve was filed as active; the % refers to the signal ratio). The method, boiled down: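 HRE-bla ME-180 cells (beta-lactamase reporter under hypoxia response element) were plated at 2,000 cells/well in medium with 0.5% dialyzed FBS, rested 5 hrs, then given compounds in DMSO for 17 hrs at 37C, 5% CO2. Reporter induction was read with CCF4-AM FRET substrate.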

Experiment [13] can be described thus: qHTS assay to identify small molecule agonists of H2AX - cell viability counter screen (AID 1224847; calls by dose curve; note: top concentration of the series differs between compounds; nearly all actives have a fitted effect of over 30% in size). The method, boiled down:
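We seed wild-type CHO-K1 cells overnight, treat them for 3 hr at 37C with compounds in 15-concentration series, and quantify remaining viability by CellTiter-Glo luminescence.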

Experiment [14] is described as follows: qHTS assay to identify small molecule antagonists of the estrogen related receptor (ERR) signaling pathway from Tox21 library (AID 1224848). Note: nearly all actives have a fitted effect of over 50% in size. The method, boiled down: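 Screening used an ERR reporter line supplied by NTP, exposed for 18 h at 37 C to library compounds delivered in DMSO. Signal was luciferase luminescence developed with ONE-Glo at room temperature for 30 min.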

A short description of experiment [15]: qHTS RealTime-Glo MT Cell Viability Assay in HepG2 cells - 24 hour (AID 1224867). Note: nearly all actives have a fitted effect of over 50% in size. The method, boiled down:
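Luminescence read-out: viable HepG2 cells reduce a prosubstrate to a NanoLuc substrate, giving a signal proportional to live cell number. Reads taken at 0, 8, 16, 24, 32 and 40 h of compound exposure at 37 C.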

Experiment [16] in a line: qHTS RealTime-Glo MT Cell Viability Assay in HEK293 cells - 32 hour (AID 1224868). Note: nearly all actives have a fitted effect of over 50% in size. Note: potency is the fitted concentration of half-maximal effect. A digest of the protocol: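 Nonlytic real-time viability readout: viable cells convert prosubstrate to NanoLuc substrate, giving luminescence proportional to live cell number. HEK293, 600 cells/well, compound added after 5 h, continuous culture at 37 C.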
The nature of experiment [17]: A CellTox Green Cytotoxicity Assay to monitor cytotoxicity in HEK293 cells - 0 hour (AID 1224869). Note: nearly all actives have a fitted effect of over 50% in size. A digest of the protocol:
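HEK293 cells premixed with CellTox Green dye were seeded at 600 cells/well and left 5 h at 37 C/5% CO2 before pin transfer of 23 nL compound in DMSO. Fluorescence from dye bound to dead-cell DNA was read during 40 h treatment.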

Experiment [18] can be described thus: qHTS RealTime-Glo MT Cell Viability Assay in HepG2 cells - 40 hour (AID 1224870). Note: nearly all actives have a fitted effect of over 50% in size. The method, boiled down:
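HepG2 cells mixed with RealTime-Glo MT reagents (NanoLuc plus cell-permeant prosubstrate) were seeded at 600 cells/well, incubated 5 h at 37 C/5% CO2, then pinned with compounds in DMSO; nonlytic luminescence tracked viability during 40 h treatment.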

The nature of experiment [19]: qHTS assay to identify small molecule antagonists of the constitutive androstane receptor (CAR) signaling pathway - cell viability counter screen (AID 1224837). Note: nearly all actives have a fitted effect of over 45% in size. The method, boiled down:
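HepG2 cells stably expressing hCAR and a CYP2B6-2.2kb reporter were plated and pre-incubated 4 hr at 37 C/5% CO2, then given compounds at 15 concentrations plus 50 nM CITCO (final). After 23 hr, viability was read by CellTiter-Fluor fluorescence.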

Experiment [20] in a line: qHTS assay to identify small molecule agonists of the estrogen related receptor (ERR) signaling pathway from Tox21 library (AID 1224849; calls by dose curve; note: nearly all actives have a fitted effect of over 15% in size). The following applies: ERR reporter cell line, ONE-Glo luciferase, 18 h; at 92.4 µM (top of the series) unless noted. A digest of the protocol: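 ERR reporter cell line (NTP) seeded, rested 6 h at 37 C/5% CO2, then pinned with Tox21 compounds in DMSO. After 18 h at 37 C, ONE-Glo luciferase luminescence was read following 30 min at room temperature.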
% is set by controls: 0 for no effect and ±100 for the full control effect.

Chain of Thyrotropin receptor (Homo sapiens) (P16473 whole entry, looked up): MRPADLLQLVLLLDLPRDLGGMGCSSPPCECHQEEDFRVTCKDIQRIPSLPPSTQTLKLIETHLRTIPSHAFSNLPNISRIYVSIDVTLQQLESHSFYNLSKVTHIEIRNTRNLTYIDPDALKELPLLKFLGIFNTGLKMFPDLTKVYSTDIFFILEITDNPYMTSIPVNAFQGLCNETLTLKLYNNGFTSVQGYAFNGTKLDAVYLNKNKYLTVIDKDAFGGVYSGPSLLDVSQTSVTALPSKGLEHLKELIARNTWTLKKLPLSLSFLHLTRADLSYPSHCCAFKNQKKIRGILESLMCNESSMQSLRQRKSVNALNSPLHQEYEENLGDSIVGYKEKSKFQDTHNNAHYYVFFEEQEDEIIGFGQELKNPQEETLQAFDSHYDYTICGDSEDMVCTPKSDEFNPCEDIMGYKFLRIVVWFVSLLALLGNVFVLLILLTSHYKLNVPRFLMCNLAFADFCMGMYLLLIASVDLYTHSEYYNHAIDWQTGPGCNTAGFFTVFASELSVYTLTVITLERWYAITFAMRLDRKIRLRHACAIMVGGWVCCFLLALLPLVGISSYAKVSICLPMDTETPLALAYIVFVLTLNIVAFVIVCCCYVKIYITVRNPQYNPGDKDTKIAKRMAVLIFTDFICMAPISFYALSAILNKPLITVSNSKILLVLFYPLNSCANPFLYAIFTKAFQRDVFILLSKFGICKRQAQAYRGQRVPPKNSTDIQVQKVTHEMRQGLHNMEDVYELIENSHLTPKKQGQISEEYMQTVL
Chain of Nuclear receptor subfamily 1 group I member 3 (Homo sapiens) (Q14994 whole entry, looked up): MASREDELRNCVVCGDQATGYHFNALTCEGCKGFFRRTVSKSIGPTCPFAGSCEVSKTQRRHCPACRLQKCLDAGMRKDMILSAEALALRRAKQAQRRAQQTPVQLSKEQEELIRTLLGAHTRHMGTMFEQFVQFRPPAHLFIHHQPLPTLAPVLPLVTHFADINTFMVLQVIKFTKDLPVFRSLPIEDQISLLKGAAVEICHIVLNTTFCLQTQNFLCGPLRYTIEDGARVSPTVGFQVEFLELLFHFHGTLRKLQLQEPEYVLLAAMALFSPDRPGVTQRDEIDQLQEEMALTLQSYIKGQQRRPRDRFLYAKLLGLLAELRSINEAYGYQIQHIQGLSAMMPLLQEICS

As to `CCCCCCCCCCCCN(CCCCCCCCCCCC)CCCCCCCCCCCC`, the Potency entry in [1], in experiment [2], in [3], in experiment [4], in experiment [5] and in experiment [6] was “inactive” throughout. The Potency entry in experiment [7], in [9], in experiment [10], in [13], in [14] and in experiment [15] was “inactive” in each case. Besides, the Potency entry in experiment [16], in [17] and in experiment [18] was “inactive” throughout. Moreover, the result in experiment [8], in [11] and in [12] was inactive.
Regarding `COC(=O)[C@@H](N)Cc1ccc(O)c(O)c1`, the Potency entry in [1], in experiment [2], in experiment [3], in [19], in [6] and in [7] was “inactive” throughout. Moreover, the Potency result in experiment [9], in [10], in [13], in [14], in experiment [15] and in experiment [16] was “inactive” throughout. Also, the Potency result in experiment [17] and in experiment [18] was “inactive” each time. Moreover, the call in experiment [8] was inactive. For the same compound, the activity change, positive = activation in [20] was 6.86% [at 42.5 µM] (inactive).
As for `N#Cc1ccc(C2CCCc3cncn32)cc1` (stereo unspecified), the Potency entry in experiment [1], in experiment [2], in experiment [3], in experiment [4], in experiment [5] and in experiment [6] was “inactive” throughout. In addition, the Potency entry in [7], in experiment [9], in [10], in experiment [13], in experiment [15] and in experiment [16] was “inactive” in each case. The Potency result in experiment [18] was “inactive”. Moreover, the compound was classed as inactive in [8], in [11] and in experiment [12]. The activity change, positive = activation in experiment [20] is -20.4% [at 42.5 µM] (inactive).
For the compound `CC(=O)OCC(=O)[C@@]1(O)CC[C@H]2[C@@H]3CCC4=CC(=O)CC[C@]4(C)[C@H]3C(=O)C[C@@]21C`, the Potency entry in [1], in experiment [2], in experiment [3], in experiment [19], in [6] and in experiment [10] was “inactive” in each case. The Potency entry in [13], in experiment [15], in experiment [16], in experiment [17] and in [18] was “inactive” in each case. In addition, the call in [11] was inactive.
In the case of `COc1ccc(CCN(C)CCCC(C#N)(c2cc(OC)c(OC)c(OC)c2)C(C)C)cc1OC` (stereo unspecified), the Potency in experiment [1] is 29.8 µM (active); in experiment [9], 2.11 µM (active); in experiment [16] it was 21.3 µM (active). Also, the Potency result in experiment [2], in [4], in [5], in experiment [6], in [10] and in [13] was “inactive” each time. The Potency entry in [15], in [17] and in experiment [18] was “inactive” throughout. Besides, in experiment [11], the outcome was inactive.
Turning to `CC(C)CNCC(C)C`, the Potency result in experiment [1], in experiment [2], in [3], in experiment [4], in [6] and in experiment [7] was “inactive” throughout. Further, the Potency result in experiment [9], in experiment [10], in experiment [13], in [14], in [15] and in experiment [16] was “inactive” each time. In addition, the call in experiment [8], in experiment [11] and in experiment [12] was inactive.
As for `C=CCS(=O)(=O)O`, the Potency entry in experiment [2], in [3], in experiment [19], in experiment [4], in experiment [5] and in [6] was “inactive” each time. The Potency entry in experiment [7], in experiment [9], in [10], in [13], in experiment [14] and in experiment [15] was “inactive” each time. The Potency entry in experiment [16], in experiment [17] and in experiment [18] was “inactive” in each case. For the same compound, the call in [8], in experiment [11] and in [12] was inactive. In experiment [20], the activity change, positive = activation is 4.55% (inactive).
As for `CC(C)NC(=O)NC(C)C`, the Potency entry in experiment [1], in experiment [2], in experiment [3], in experiment [4], in experiment [5] and in [7] was “inactive” each time. For the same compound, the Potency entry in experiment [9], in experiment [10], in [14], in experiment [15], in [16] and in [17] was “inactive” each time. Also, the call in experiment [8], in experiment [11] and in experiment [12] was inactive. Further, the activity change, positive = activation in experiment [20] was -2.14% (inactive).
